The structures appear in SMILES notation. Hit rate of the full screen: of about 310,000 compounds, about 1,900 (0.61%) were called active.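 The calls were made as follows: active = plate-corrected calcium response at least 3 library SD above typical, normal starting fluorescence, not activating the receptor alone; inactive = the rest.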 The full list was thinned out, with actives kept by preference.

Sequence of Mas-related G-protein coupled receptor member X1 (Homo sapiens) (Q96LB2 whole entry, looked up): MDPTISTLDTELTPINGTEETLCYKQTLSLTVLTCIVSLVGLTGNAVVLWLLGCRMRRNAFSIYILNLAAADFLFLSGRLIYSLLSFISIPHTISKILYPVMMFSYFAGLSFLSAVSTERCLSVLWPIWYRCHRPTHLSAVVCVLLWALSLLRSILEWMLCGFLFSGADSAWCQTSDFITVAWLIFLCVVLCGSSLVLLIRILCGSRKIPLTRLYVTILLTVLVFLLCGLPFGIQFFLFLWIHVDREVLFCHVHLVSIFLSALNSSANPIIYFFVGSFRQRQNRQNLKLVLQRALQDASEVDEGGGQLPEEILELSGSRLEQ

The experiment addresses Mas-related G-protein coupled receptor member X1 (Homo sapiens) (UniProt Q96LB2). Description: positive allosteric modulators of MrgX1, primary screen, HEK293 cells, Fluo-4 calcium flux (AID 588675).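 Also: compound read alongside a low EC10 to EC30 dose of BAM8-22 agonist.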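 As to B-score: peak minus trough fluorescence over baseline measured at the second addition.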 The note with it: MrgX1-HEK293, Fluo-4 calcium flux, FDSS, at 10 µM; stronger effect = higher value.
Turning to `Cc1cc(NC(=O)CS(=O)(=O)c2cn(C)c3ccccc23)no1`, the B-score result is “inactive”.

For the molecule `O=C(c1ccc(OC2CCN(Cc3ccccn3)CC2)cc1)N1CCCCCC1`, the B-score result is “inactive”.

Turning to `CCCCn1c(N)c(N(CCC(C)C)C(=O)CC2OC(=O)c3ccccc32)c(=O)[nH]c1=O` (stereo not given), the B-score result was “inactive”.

Turning to `CN(C)CCCCCN(C)Cc1cc2ccccc2o1`, the B-score entry was “inactive”.

Turning to `Cc1nc2ccccc2cc1OCc1ccc(F)cc1`, the B-score is 11.8 (active).

Turning to `CSc1cccc(NC(=O)C2CCCN2S(=O)(=O)c2ccc3c(c2)CCC(=O)N3)c1` (stereo not given), the B-score result is “inactive”.

As for `COC(=O)Cn1c(=NC(=O)c2cc(OC)c(OC)c(OC)c2)sc2cc(OC)ccc21`, the B-score result is “inactive”.

For `Cc1cccc(NC(=O)C(C)SCc2ccccc2)c1` (stereo not given), the B-score entry was “inactive”.

Consider `N#C/C(=C1/CCCN1)c1ccccn1`, for which the B-score entry is “inactive”.

Turning to `COc1ccc(-c2cc(C(=O)Nc3ccccc3O)c3ccccc3n2)cc1`, the B-score entry is “inactive”.

For `Cc1ccc(-n2ccc(=O)c(C(=O)O)n2)cc1`, the B-score entry was “inactive”.

As for `CC1(C)CC(=O)c2cnc3nc4ccccc4n3c2C1`, the B-score result was “inactive”.

Regarding `O=C(c1cc(-c2ccc(F)cc2)on1)N1CCN(c2ccc(F)cc2)CC1`, the B-score result was “inactive”.

Regarding `COc1ccc(CNc2c(CO)cnc3c2cnn3C)cc1`, the B-score entry was “inactive”.

Consider `O=C(COCc1cc(-c2ccc3c(c2)OCO3)on1)N1CCN(c2cccc(Cl)c2)CC1`, for which the B-score entry was “inactive”.

On to `COc1ccc(OC)c(C(=O)c2ccc(Cl)cc2)c1`, for which the B-score result was “inactive”.

With `Cc1ccc(-c2cc(C(=O)N/N=C/C=C/c3ccccc3)n[nH]2)o1`, the B-score entry is “inactive”.

Regarding `CN(C)S(=O)(=O)Oc1ccccc1C(=O)Nc1ccccc1Cl`, the B-score result was “inactive”.

Consider `CN(c1ccccc1)S(=O)(=O)c1ccc(NC(=O)COc2ccccc2)cc1`, for which the B-score result is “inactive”.

As to `COCCNC(=O)C1CCN(S(=O)(=O)c2ccc3c(c2)OCCO3)CC1`, the B-score was 24.9 (active).

Take `COc1ccc([N+](=O)[O-])cc1-c1nc2ccccc2nc1-c1ccccc1`: the B-score result was “inactive”.

On to `Cc1ccc(C(=O)Nc2nnc(-c3ccncc3)s2)o1`, for which the B-score result was “inactive”.

For `COCCCN(C(=O)CSCc1ccc(C)cc1)c1c(N)n(Cc2ccccc2)c(=O)[nH]c1=O`, the B-score entry was “inactive”.

Consider `CNC(=O)c1sc(Nc2ccc(OCc3ccccc3)cc2)nc1C`, for which the B-score entry is “inactive”.

Regarding `O=C(N/N=C/C=C/c1ccccc1)C1CC1(c1ccccc1)c1ccccc1` (stereo not given), the B-score is 14.2 (active).

With `COCCCNC(=O)CN1CCN(Cc2ccccc2Cl)C1=O`, the B-score result is “inactive”.

On to `COCCn1c(CN2CCC(Cc3ccccc3)CC2)nc2c1c(=O)n(C)c(=O)n2C`, for which the B-score result was “inactive”.

Regarding `O=C(Oc1ccc(F)cc1)N1CCOCC1`, the B-score entry was “inactive”.

With `O=C(c1ccc(OC2CCN(C/C=C/c3ccc(F)cc3)CC2)cc1)N1CCCCC1`, the B-score entry was “inactive”.

In the case of `COc1ccc(Cc2nc(-c3ccccn3)no2)cc1OC`, the B-score is 8.9 (active).

As to `CCN(CC(=O)NC1CCS(=O)(=O)C1)S(=O)(=O)c1ccccc1` (stereo not given), the B-score entry was “inactive”.

As to `Nc1cc(OC(=O)c2ccccc2Br)nn1S(=O)(=O)c1ccccc1`, the B-score was 7.83 (active).

With `Cc1ccsc1C1C(C#N)=C(N)OC2=C1C(=O)CC(C)C2` (stereo not given), the B-score entry was “inactive”.

Regarding `O=C(Cc1ccc(S(=O)(=O)N2CCCC2)s1)NC1CCCCCC1`, the B-score result is “inactive”.

As for `C#CCOCCOCCOCCNc1nc(N2CCN(C(=O)CCCCCCCCCCNC(=O)[C@H](CCCCN)n3cc(C)nn3)CC2)nc(N2CCN(C(=O)CCCCCCCCCCNC(=O)[C@H](CO)n3cc(CCCSC)nn3)CC2)n1`, the B-score entry was “inactive”.

In the case of `O=C(NC1CC1)C1CCCN(C(=O)NC2CCCCC2)C1` (stereo not given), the B-score entry was “inactive”.

Regarding `COc1ccc(C(=O)OCC(=O)NCC2CCCCC2)cc1S(=O)(=O)N1CCCc2ccccc21`, the B-score result was “inactive”.

Consider `Nc1nc(C23CC4CC(CC(C4)C2)C3)cs1`, for which the B-score is 15.8 (active).

With `OCCn1c(-c2ccccc2)csc1=Nc1ccccc1`, the B-score was 14.7 (active).

Consider `COC(=O)c1ccc(NC(=O)C(C)N2C(=O)c3ccccc3C2=O)cc1` (stereo not given), for which the B-score result is “inactive”.

For `O=C(Nc1ccc(F)cc1)c1cc2c(s1)CCCC2`, the B-score entry is “inactive”.

In the case of `COC(=O)C1=C(C)NC2=C(C(=O)c3ccccc32)C1c1ccc(-c2ccc(C(=O)O)cc2)o1` (stereo not given), the B-score was 16.1 (active).

Turning to `O=[N+]([O-])C(=c1ccc2c(c1)N1C3=C(CCCC3)CC3CCCCC31N=2)[N+](=O)[O-]` (stereo not given), the B-score result was “inactive”.

Take `COc1ccc(NC(=O)CN(C)C(=O)c2cc(-c3ccc(C)o3)nc3ccccc23)cc1`: the B-score result is “inactive”.

In the case of `CCc1ccc(NC(=O)COC(=O)c2cccs2)cc1`, the B-score result is “inactive”.

For `COc1ccccc1C(=O)NC(=S)NC12CC3CC(CC(C3)C1)C2`, the B-score entry is “inactive”.

As for `O=C(Nc1cccc(Cl)c1)c1cc(S(=O)(=O)N2CCCCC2)c[nH]1`, the B-score entry was “inactive”.

As for `COC(=O)c1c(C)cc(O)c(C)c1O`, the B-score result is “inactive”.

On to `CC(=O)Nc1ccc(S(=O)(=O)N(C)c2nc3ccccc3nc2Cl)cc1`, for which the B-score entry was “inactive”.

For `CC(C)CNc1ncnc2c1cnn2Cc1ccc(Cl)cc1`, the B-score is 7.42 (active).

Take `Cc1ccccc1NC(=O)c1nn(-c2ccc(F)c(F)c2)ccc1=O`: the B-score entry is “inactive”.

Consider `CC(=O)c1ccc(NC(=O)c2ccc(-n3cncn3)c([N+](=O)[O-])c2)cc1`, for which the B-score entry is “inactive”.

Consider `COc1cccc(NS(=O)(=O)c2ccc(-c3coc(C)n3)cc2)c1`, for which the B-score result is “inactive”.

As to `O=C1c2ccccc2C(=O)C1c1ccccc1F`, the B-score entry was “inactive”.

As for `COCCOCCn1cnc2ccccc21`, the B-score result is “inactive”.

As for `COc1ccccc1CN(C)C(=O)c1cc2ccccc2o1`, the B-score result was “inactive”.

As to `C/C(=N\NS(=O)(=O)c1cccc([N+](=O)[O-])c1)c1cc2ccccc2o1`, the B-score was 8.87 (active).

In the case of `C/C(=N\Nc1nc2ccccc2[nH]1)c1cccs1`, the B-score result was “inactive”.

Consider `Cc1cc2ncn(CCCCOc3ccccc3)c2cc1C`, for which the B-score is 10.8 (active).

`CC(NC(=O)c1ccc(N2CCNCC2)c([N+](=O)[O-])c1)C12CC3CC(CC(C3)C1)C2` (stereo not given): the B-score was 6.65 (active).

Take `Cn1c(-c2sc3cc(C(F)(F)F)cnc3c2-c2ccccc2)n[nH]c1=S`: the B-score was 9.48 (active).

Regarding `Cn1c(-c2ccc(F)cc2)cc2onc(-c3ccccc3Cl)c2c1=O`, the B-score result was “inactive”.

For the molecule `Cc1ccc(S(=O)(=O)N(C)c2ccc(OCC(=O)OCC(=O)N(CC#N)c3ccccc3)cc2)cc1`, the B-score result is “inactive”.

Regarding `Cc1nc2ccccc2n1CC(O)c1ccccc1` (stereo not given), the B-score entry is “inactive”.

Regarding `Cc1cccc(N(C)C(=O)c2cc(S(=O)(=O)N3CCCCC3)c[nH]2)c1`, the B-score result is “inactive”.

Regarding `NC(=O)c1c(Nc2nc3c(F)cccc3s2)sc2c1CCCC2`, the B-score was 8.33 (active).

For `CCOC(=O)c1ccccc1NC(=S)N1CCC(C(N)=O)CC1`, the B-score entry is “inactive”.

Consider `CCOc1ccc(C2=CC(c3ccccc3)n3ncnc3N2)cc1` (stereo not given), for which the B-score is 7.44 (active).

`N#CCCCn1c(O)c(N=NC(=O)C(O)c2ccccc2)c2ccccc21` (stereo not given): the B-score result was “inactive”.

For `N/C(=N\OC(=O)CCn1cccc(C(F)(F)F)c1=O)c1ccc(OC(F)(F)F)cc1`, the B-score entry was “inactive”.

On to `COC(=O)Cn1c(O)c(N=NC(=O)OC)c2ccccc21`, for which the B-score was 7.73 (active).

Consider `Cc1cc(Nc2ccc(Br)cc2)nc2ccccc12`, for which the B-score result was “inactive”.

With `CC(C)(C)c1ccc(Oc2ccc(N)cc2)cc1`, the B-score result was “inactive”.

Take `Cc1ccc(N(C(=O)C(F)(F)F)C(C(=O)NC2CCCCC2)c2ccncc2)cc1C` (stereo not given): the B-score entry was “inactive”.

Take `O=C(CNS(=O)(=O)c1ccccc1)N1CCN(C(=O)c2ccco2)CC1`: the B-score entry was “inactive”.

As to `COc1cc(Nc2nc3ccc(Cl)cc3n3cnnc23)cc(OC)c1OC`, the B-score entry is “inactive”.

With `CC(=O)N1c2ccc(S(=O)(=O)N3CCCC(C(=O)Nc4cccc(F)c4)C3)cc2CC1C` (stereo not given), the B-score entry was “inactive”.

With `Cc1c(C(=O)N(C)CCc2cnn(C)c2)oc2c(F)cccc12`, the B-score entry was “inactive”.

Turning to `COc1cccc(-c2nnc(NC(=O)c3ccc(S(=O)(=O)N(CC(C)C)CC(C)C)cc3)o2)c1`, the B-score result is “inactive”.

As to `COc1ccc(CCNC(=O)C(=O)NCc2ccccc2C)cc1OC`, the B-score entry was “inactive”.

As for `Cc1nn2cc(-c3ccc(Cl)cc3)cnc2c1Br`, the B-score entry was “inactive”.

For `CN(Cc1ccccc1)C(=O)C1CCCN(c2ncnc3c2nc2n3CCCCC2)C1` (stereo not given), the B-score entry is “inactive”.

As for `CCn1c(C)nc2c1C(=O)c1ccccc1C2=O`, the B-score is 6.92 (active).

In the case of `COc1ccc(OC)c(Nc2nc3ccccc3n3cnnc23)c1`, the B-score was 9.87 (active).

Turning to `CC1=C(C(=O)Nc2cc(C)ccn2)C(c2cnn(C)c2)C2=C(CC(c3ccccc3)CC2=O)N1` (stereo not given), the B-score entry was “inactive”.

As to `CCOc1cccc2c1OC1(CCCCC1)N1N=C(c3cccnc3)CC21` (stereo not given), the B-score result is “inactive”.

Turning to `FC(F)(F)c1ccc2nnc(-c3c(Cl)cccc3Cl)n2c1`, the B-score entry was “inactive”.

In the case of `O=C(Nc1cccc(Cl)c1)c1cncn1-c1ccc(F)cc1`, the B-score is 12.5 (active).

As for `CC(C)N1C(=S)SC(C)(C)C1n1oc(=O)n(-c2ccc(Cl)c(Cl)c2)c1=O` (stereo not given), the B-score result was “inactive”.

`CC(=O)N1N=C(c2ccccc2)OC1c1cccnc1` (stereo not given): the B-score result is “inactive”.

For `Cc1ccc(NS(=O)(=O)c2ccc(-c3coc(C)n3)cc2)c(C)c1`, the B-score result is “inactive”.

With `CCCCN1C(N)=NC[C@@H]1CC1CCCCC1`, the B-score entry is “inactive”.

On to `O=C(Nc1ccccc1N1CCCCC1)c1ccc2nccnc2c1`, for which the B-score was 7.2 (active).

With `COc1cccc(OC)c1C(=O)OCC(=O)/C(C#N)=C(\C)N`, the B-score result is “inactive”.

As to `Cc1cccc[n+]1CC(=O)c1ccccc1`, the B-score result was “inactive”.

Consider `CCC(C)NC(=O)c1ccc(N2CCC3(CC2)OCCO3)c([N+](=O)[O-])c1` (stereo not given), for which the B-score entry is “inactive”.

As to `CCCC(=O)Nc1ncnc2c1ncn2[C@@H]1O[C@@H]2OP(=O)(O)OC[C@H]2[C@H]1OC(=O)CCC`, the B-score result is “inactive”.

As to `Cc1c(C2=CCN(S(=O)(=O)c3ccc(Cl)cc3)CC2)c2ccccc2n1C`, the B-score entry is “inactive”.

In the case of `CCCCN(CCCC)CCC(O)c1cc2c(Cl)cc(Cl)cc2c2cc(C(F)(F)F)ccc12` (stereo not given), the B-score result is “inactive”.

Take `COCc1[nH][nH]c(=O)c1C=Nc1ccc(F)cc1F`: the B-score result was “inactive”.

Turning to `Cc1ccc2[nH]c(C(=O)O)c(NC(=O)c3ccccc3[N+](=O)[O-])c2c1`, the B-score entry is “inactive”.

With `CCCc1ccc(OCC(=O)NNC(=S)NC(=O)c2ccco2)cc1`, the B-score was 11.9 (active).

As to `CC1(C)CC(=O)C2=C(C1)N=C1SCCC(=O)N1C2c1ccc(C(F)(F)F)cc1` (stereo not given), the B-score entry is “inactive”.

Consider `O=C(NNC(=O)c1cc2c(s1)CCCC2)c1ccccc1`, for which the B-score is 6.55 (active).

With `S=C(NCCc1ccccc1)NCC1CCCO1` (stereo not given), the B-score result is “inactive”.

For the molecule `O=C(NCCCc1ccccc1)C1CCC(CNc2c(N3CCCCC3)c(=O)c2=O)CC1` (stereo not given), the B-score entry is “inactive”.

`CCOc1ccccc1Oc1cn[nH]c1-c1ccc(OC)cc1O`: the B-score result is “inactive”.

Turning to `COc1ccc(C(=O)C2CCCN(C(=O)c3cc4nc(C)cc(C)n4n3)C2)cc1F` (stereo not given), the B-score result is “inactive”.

With `Cc1nc(-c2ccccc2)cn2c1nc1ccccc12`, the B-score entry is “inactive”.

Consider `O=C(NC1C2CC3CC(C2)CC1C3)c1ccc(N2CCNCC2)c([N+](=O)[O-])c1` (stereo not given), for which the B-score entry was “inactive”.

The record behind these values is PubChem BioAssay AID588675 (Johns Hopkins Ion Channel Center, 2011).
